Drawing on PubChem BioAssay (NCI), this text covers growth for 27 compounds.

The panel holds about 83,000 compounds, 20% with a hit somewhere; the sample as a whole holds those more often.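 Note: values are percent growth. 100 is the growth of untreated cells, values between 100 and 0 indicate rising inhibition; between -100 and 0 indicates cell death.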 Values without a mark were called inactive. Calls of active or inactive are those of the source. The calls were made as follows: active = growth percent below 10; inactive = the rest.

Test systems include T-47D breast; BT-549 breast; MDA-MB-435 melanoma; SW-620 colon; MCF7 breast; HCC-2998 colon; KM12 colon; HCT-116 colon.
Experiment in all cases: NCI-60 one-dose screen, 48 h (100 = growth as untreated, 0 = no growth, -100 = all killed)
What all share (conditions): 10 µM unless noted

In the case of `CC(=O)c1cc2c(o1)C(=O)c1ccccc1C2=O`, the growth in the assay with T-47D breast is -25.3% (active); in the assay on BT-549 breast, -87.7% (active); in the assay with MDA-MB-435 melanoma, -94.4% (active); in the assay with SW-620 colon, -77.4% (active); in the assay with MCF7 breast, -65.6% (active); in the assay with HCC-2998 colon, -87.8% (active). The growth in the assay on KM12 colon was -63.6% (active).
`CCOc1ccc2nc(-c3cccc(OCC(=O)NC(C)C)c3)nc(Nc3ccc(-c4cn[nH]c4)cc3)c2c1`: the growth is -25.2% (active) in the assay with T-47D breast; -44.2% (active) in the assay with BT-549 breast; 6.53% (active) with MDA-MB-435 melanoma; 7.06% (active) with SW-620 colon; 5.64% (active) with HCT-116 colon; 24.6% with HCC-2998 colon. Also, the growth in the assay with KM12 colon was 5.29% (active).
Turning to `CCN(CC)CCOc1ccc(/C(=C(\C)c2ccc(F)c(OC)c2)c2ccc(Cl)cc2)cc1`, the growth is 18.8% in the assay with T-47D breast; 59.7% in the assay with BT-549 breast; 15% in the assay with MDA-MB-435 melanoma; -7.8% (active) in the assay with SW-620 colon; 1.56% (active) in the assay on HCT-116 colon; -33.2% (active) with HCC-2998 colon. For the same compound, the growth with KM12 colon is -3.3% (active).
Turning to `CCCCOC(=O)c1ccc(NC(=O)C(C)N2CCOCC2)cc1` (stereo unspecified), the growth in the assay with T-47D breast is 107%; with BT-549 breast, 86.6%; in the assay on MDA-MB-435 melanoma, 113%; in the assay on SW-620 colon it was 101%; in the assay with HCT-116 colon, 77.6%; with HCC-2998 colon it was 102%. In addition, the growth in the assay on KM12 colon was 109%.
Regarding `CCCCCCCCCCCCCCCCCC1=NCCN1C(=O)OCCO`, the growth in the assay with T-47D breast is 57.3%; with BT-549 breast, 113%; in the assay on MDA-MB-435 melanoma, -21.2% (active); in the assay on SW-620 colon it was -76.8% (active); in the assay with MCF7 breast it was -45.6% (active); in the assay with KM12 colon it was 21.4%.
For the compound `COc1ccc(-c2cc(-c3ccc(Nc4nc(Nc5ccccc5)nc(Nc5ccc(Cl)cc5)n4)cc3)nc(N)c2C#N)cc1`, the growth with T-47D breast was -32% (active); in the assay on BT-549 breast, -50.6% (active); in the assay on MDA-MB-435 melanoma, -58.5% (active); in the assay on SW-620 colon it was -45.6% (active); with MCF7 breast, -32.7% (active); in the assay on KM12 colon, -12.5% (active).
With `COc1ccc(C2CC(c3ccc4ccccc4c3)=NN2c2nc(O)c(C3=c4cc(Cl)ccc4=NC3=O)s2)cc1` (stereo unspecified), the growth in the assay with T-47D breast is -79.9% (active); in the assay on BT-549 breast, -26% (active); in the assay on MDA-MB-435 melanoma, -64.6% (active); with SW-620 colon, -42.4% (active); in the assay with MCF7 breast, -22.4% (active); with HCC-2998 colon, -54.1% (active). Besides, the growth in the assay with KM12 colon is -59.3% (active).
`CCNCCNc1cc(-c2ccc(C(F)(F)F)cc2)c(C#N)c2nc3cc(Cl)c(Cl)cc3n12`: the growth in the assay with T-47D breast is -53.2% (active); with BT-549 breast, -2.28% (active); with MDA-MB-435 melanoma it was -92.6% (active); in the assay on SW-620 colon, -81.8% (active); with HCT-116 colon, -88.3% (active); with HCC-2998 colon it was -88.9% (active). Moreover, the growth in the assay on KM12 colon was -77.7% (active).
As for `CN(C)S(=O)(=O)n1cnc([C@@H]2[C@@H]3C(=O)OC[C@@H]3C[C@]23N=CN(Cc2ccccc2)C3=O)c1`, the growth with T-47D breast was 102%; in the assay on BT-549 breast, 116%; in the assay on MDA-MB-435 melanoma, 108%; in the assay on SW-620 colon, 97.3%; in the assay on HCT-116 colon, 100%; with HCC-2998 colon, 98.6%. In the assay on KM12 colon, the growth is 104%.
With `CCOC(=O)Cc1csc2nc(-c3ccccc3)nn12`, the growth in the assay with T-47D breast is 92.9%; in the assay with BT-549 breast, 127%; in the assay on MDA-MB-435 melanoma, 113%; with SW-620 colon, 98.5%; in the assay with HCT-116 colon, 98.2%; in the assay on HCC-2998 colon, 103%. In addition, the growth in the assay with KM12 colon is 105%.
In the case of `Cc1ccc(Nc2ccc(Nc3ccc(C)cc3S(=O)(=O)O)c3c2C(=O)c2ccccc2C3=O)c(S(=O)(=O)O)c1`, the growth in the assay on T-47D breast was 111%; in the assay with BT-549 breast, 103%; in the assay on MDA-MB-435 melanoma, 103%; in the assay with SW-620 colon, 92%; with HCT-116 colon, 87%; with HCC-2998 colon it was 112%. The growth in the assay with KM12 colon is 96.7%.
On to `CCNCCNc1cc(-c2ccc(C(=O)OC)cc2)c(C#N)c2nc3ccccc3n12`, for which the growth is 18.6% in the assay on T-47D breast; 68.2% in the assay with BT-549 breast; 73.2% with MDA-MB-435 melanoma; 2.26% (active) in the assay on SW-620 colon; 53.8% in the assay on MCF7 breast; 49% with HCC-2998 colon. Also, the growth in the assay on KM12 colon was 50.8%.
Consider `COc1cc(C(=O)/C=C/c2c(-c3ccc(F)cc3)nc3ncccn23)cc(OC)c1OC`, for which the growth was 59.8% in the assay on T-47D breast; 32.5% in the assay with BT-549 breast; 11.9% in the assay on MDA-MB-435 melanoma; 32.2% in the assay on SW-620 colon; 17.7% with HCT-116 colon; 44.1% in the assay with HCC-2998 colon. Moreover, in the assay with KM12 colon, the growth is 22.3%.
For `NC(N)=N/N=C/CO`, the growth in the assay with T-47D breast is 108%; in the assay with BT-549 breast, 96.7%; in the assay on MDA-MB-435 melanoma, 106%; in the assay on SW-620 colon, 106%; with HCT-116 colon, 94.1%; in the assay on HCC-2998 colon it was 119%. In addition, the growth in the assay with KM12 colon was 102%.
Regarding `CC(C)c1ccc(NC(=O)Cc2ccc(Nc3ncnc4cc(-c5cnn(CCN(C)C)c5)ccc34)cc2)cc1`, the growth was -37.1% [30 µM] (active) in the assay on T-47D breast; -15.3% [30 µM] (active) in the assay on BT-549 breast; -85.4% [30 µM] (active) with MDA-MB-435 melanoma; -82.6% [30 µM] (active) in the assay on SW-620 colon; -19.7% [30 µM] (active) with HCT-116 colon; -79.6% [30 µM] (active) in the assay with HCC-2998 colon. The growth in the assay with KM12 colon was -86.4% [30 µM] (active).
Turning to `O=C1/C(=C/c2ccc([N+](=O)[O-])cc2)COc2ccc(O)c(O)c21`, the growth was -5.74% (active) with T-47D breast; 24.3% with BT-549 breast; 0.103% (active) in the assay with MDA-MB-435 melanoma; -40.6% (active) in the assay with SW-620 colon; -34.3% (active) in the assay on HCT-116 colon; -77.8% (active) with HCC-2998 colon. Besides, in the assay on KM12 colon, the growth is -55.3% (active).
For the compound `COC(=O)/C(=C\c1ccc(OC)cc1)C(=O)N1c2ccccc2Sc2ccccc21`, the growth in the assay on T-47D breast is 48.4%; in the assay with BT-549 breast it was -45.7% (active); in the assay on MDA-MB-435 melanoma, -57.8% (active); in the assay on SW-620 colon, 33.6%; in the assay with MCF7 breast it was 26.8%; in the assay with HCC-2998 colon, 86.8%. For the same compound, the growth in the assay with KM12 colon is 36.1%.
As to `CN=C1C=CC(=C(c2ccc(N(C)C)cc2)c2ccc(N(C)C)cc2)C=C1`, the growth is 3.04% (active) in the assay with T-47D breast; -34.3% (active) with BT-549 breast; -51% (active) with MDA-MB-435 melanoma; 3.29% (active) in the assay with SW-620 colon; -7.21% (active) in the assay on HCT-116 colon; -31% (active) in the assay with HCC-2998 colon. Further, in the assay on KM12 colon, the growth is -76.2% (active).
For `CC1(C)CC(=O)c2c(ccc(C(=O)C[C@H](N)CO)c2N)O1`, the growth with T-47D breast is 53.8%; in the assay with BT-549 breast, 25%; with MDA-MB-435 melanoma, 52.3%; in the assay on SW-620 colon, 7.48% (active); with MCF7 breast it was 13.3%; with HCC-2998 colon, 9.33% (active). In addition, the growth in the assay on KM12 colon is 16%.
`Nc1c(-c2nc3ccccc3c(=O)[nH]2)nnn1-c1ccc(Cl)cc1`: the growth in the assay with T-47D breast was 27.2%; in the assay with BT-549 breast, 77.8%; in the assay with MDA-MB-435 melanoma, 83.3%; with SW-620 colon, 99.2%; in the assay on HCC-2998 colon it was 104%; in the assay on KM12 colon, 82.8%.
With `CNC(=O)c1cc(Oc2ccc3nc(Nc4cc(Cl)cc(Cl)c4)ccc3c2)ccn1`, the growth was 55.6% in the assay on T-47D breast; 12.8% with MDA-MB-435 melanoma; 45.6% in the assay on SW-620 colon; 38.8% in the assay with MCF7 breast; 49% in the assay with HCT-116 colon; 74.5% in the assay on HCC-2998 colon.
Consider `NC(N)=N/N=C(/c1ccccc1)c1ccc(N)cc1`, for which the growth was 107% with T-47D breast; 72.7% with BT-549 breast; 111% in the assay with SW-620 colon; 97% in the assay on MCF7 breast; 115% with HCT-116 colon; 103% in the assay on HCC-2998 colon. In the assay with KM12 colon, the growth is 112%.
In the case of `O=C(CC1Sc2ccccc2NC1=O)NNc1ccc(F)cc1` (stereo unspecified), the growth was 66.4% in the assay on T-47D breast; 31% with MDA-MB-435 melanoma; 106% in the assay on SW-620 colon; 84.7% in the assay with MCF7 breast; 71.6% in the assay with HCT-116 colon; 63.7% with HCC-2998 colon.
For the compound `COC1(CC[C@@H](C)COC2OC(CO)C(O)C(O)C2O)O[C@H]2C[C@H]3[C@@H]4CC=C5C[C@@H](OC6OC(CO)C(OC7OC(C)C(O)C(O)C7O)C(O)C6OC6OC(C)C(O)C(O)C6O)CC[C@]5(C)[C@H]4CC[C@]3(C)[C@H]2[C@@H]1C` (stereo partly specified), the growth in the assay on T-47D breast is -4.7% (active); with BT-549 breast, -84.2% (active); with SW-620 colon, -96.4% (active); with MCF7 breast, -85.5% (active); in the assay with HCT-116 colon, -86.1% (active); in the assay with KM12 colon, -82.2% (active).
With `Clc1ccc2[nH]c3c(NCCCN4CCOCC4)ncnc3c2c1`, the growth in the assay with T-47D breast is 72.2%; with BT-549 breast, 77.9%; in the assay with SW-620 colon, 57.2%; in the assay with MCF7 breast it was 74.6%; in the assay on HCT-116 colon, 36.3%; with HCC-2998 colon, 87.4%. The growth in the assay with KM12 colon is 86.5%.
As for `C=C1C(=O)O[C@H]2[C@H]1CC/C(COC(=O)/C=C\C(=O)NCc1ccc(Cn3c(=O)sn(CCCI)c3=O)cc1)=C\CC[C@@]1(C)O[C@@H]21`, the growth in the assay with T-47D breast is -48.3% (active); with BT-549 breast, -56.2% (active); with MDA-MB-435 melanoma it was -83.8% (active); in the assay on SW-620 colon, -76.3% (active); in the assay on HCC-2998 colon it was -77.8% (active); in the assay with KM12 colon, -77% (active).
Turning to `CN1CCN(C2=C(Cl)C(=O)c3ccccc3C2=O)CC1`, the growth in the assay with T-47D breast is 80.8%; in the assay with MDA-MB-435 melanoma, -75% (active); in the assay on SW-620 colon, 98.8%; in the assay on MCF7 breast, 54.9%; in the assay with HCT-116 colon, 10.2%; in the assay with HCC-2998 colon, 86.5%.
